The campaign covered roughly 300,000 compounds. About 3,200 (1.1%) were called active. No stated cut-off is given here; in the data, active means inhibition above about 75%; inconclusive means no clear call, values can overlap the other calls; inactive means below that; tested in HMLE shEcad cells. This excerpt belongs to a sample that is enriched for actives.

The nature of this assay: growth suppression of cancer stem-like cells – cell-based, luminescence, primary screen (AID 2717). The conditions noted are these: cancer stem cell-like cells viability, at 7.5 µM, active compounds read high.
Regarding `COc1ccc(NC(=O)Nc2ccc3c(c2)C(=O)N([C@H](C)CO)C[C@H](C)[C@@H](CN(C)C(=O)Nc2ccc4c(c2)OCO4)O3)cc1`, the inhibition (as a rule, the relative decrease from the control value, in per cent) is -11% (inactive).

As to `Cc1cccc(N=C2NC(=O)/C(=C/c3cn(C)c4ccccc34)S2)c1`, the inhibition is 47.4% (inactive).

Turning to `C=C(Br)Cn1c(CCCC)nc2ccccc21`, the inhibition is 77.7% (active).

`CC(C)(C)OC(=O)N[C@H](C(=O)OC(C)(C)C)c1ccc(Br)cc1`: the inhibition was 0.862% (inactive).

As for `Cn1cccc1C(=O)OCC(=O)NCCc1ccccc1`, the inhibition was 6.32% (inactive).

With `CC(=O)Nc1cccc(Nc2nc(-c3cccs3)nc3ccccc23)c1`, the inhibition was 33.9% (inactive).

For `COc1ccc(S(=O)(=O)N2CCN(c3cnccn3)CC2)cc1`, the inhibition was 7% (inactive).

For `CCC1CCCCN1C(=S)NC(=O)c1ccco1` (stereo not drawn), the inhibition is 7.21% (inactive).

Regarding `Cc1cccc(-n2ncc3c(=O)[nH]c(SCC(=O)Nc4cc(C)on4)nc32)c1`, the inhibition was -7.48% (inactive).

Take `COc1cccc(/C(C)=N/Nc2ncc(Cl)cc2Cl)c1`: the inhibition is 24.2% (inactive).

As for `Cc1nnc(N/N=C/c2ccccn2)[nH]c1=O`, the inhibition is 121% (active).

Take `O=C(COC(=O)c1ccc(F)cc1)NCC1COc2ccccc2O1` (stereo not drawn): the inhibition was -14.2% (inactive).

For the molecule `COc1ccc(/C=C/C(=O)OCC(=O)NC2CCCCCC2)cc1OC`, the inhibition was -6.85% (inactive).

On to `Cc1ccccc1-c1cc(C(=O)NCc2cccs2)n(CC2CC(c3cccnc3)=NO2)n1` (stereo not drawn), for which the inhibition was 10.1% (inactive).

As for `O=[N+]([O-])c1ccc(N=Cc2c(O)ccc3ccccc23)cc1`, the inhibition was 12.2% (inactive).

As to `CCc1c(C)sc(NC(=O)/C=C/c2ccc3c(c2)OCO3)c1C(=O)OC`, the inhibition is 96.5% (active).

With `OC(CNCC1CCCO1)Cn1c2ccc(Br)cc2c2cc(Br)ccc21` (stereo not drawn), the inhibition is 116% (active).

Take `Cc1ccc(/C=N/NC(=O)COc2ccccc2-c2ccccc2)cc1`: the inhibition is 114% (active).

Turning to `CCOC(=O)CSC1=C(C#N)C(c2ccco2)C(C(=O)OCc2ccccc2)=C(C)N1` (stereo not drawn), the inhibition was -3.25% (inactive).

Regarding `CCC(CC)C(=O)N1CCN(c2cccc(C)c2C)CC1`, the inhibition is -11.5% (inactive).

Turning to `O=C(CCc1nc(-c2ccccc2)no1)Nc1cccc(C(=O)NC2CC2)c1`, the inhibition was 1.1% (inactive).

In the case of `O=C(Cc1ccc(Cl)c(Cl)c1)Nc1ccc(SC(F)F)cc1`, the inhibition is 75.2% (active).

With `O=C(CN1C(=O)NC2(CCCCCCC2)C1=O)NCc1ccc(F)cc1`, the inhibition is -11.3% (inactive).

As for `Cc1c(Cl)c([N+](=O)[O-])nn1Cc1ccc(C(=O)N/N=C\c2cc(Cl)ccc2O)o1`, the inhibition was 106% (active).

Consider `CCCCCCCCCCOC(=O)Cn1c(COc2ccc(C)cc2)[n+](C)c2ccccc21`, for which the inhibition is 124% (active).

Consider `CCOC(=O)CCCCCC(=O)Nc1ccc2c(c1)CC(=O)N([C@@H](C)CO)C[C@H](C)[C@@H](CN(C)Cc1ccccc1)O2`, for which the inhibition was -7.75% (inactive).

Take `Nn1c(SCC(=O)NC2CCCc3ccccc32)nnc1C1CC1` (stereo not drawn): the inhibition was -20.9% (inactive).

As for `COc1ccc(Nc2cc(Cl)ccc2C(=O)O)cn1`, the inhibition is 5.84% (inactive).

Take `Cc1ccc(-c2nc(C#N)c(NCCCn3ccnc3)o2)cc1`: the inhibition was -10.2% (inactive).

As for `COc1cc(OC)cc(-c2c(-c3ccc(F)cc3)c3cc(-c4ccc5cc[nH]c5c4)ccc3n2C)c1`, the inhibition was 14.4% (inactive).

Consider `Cc1ccc(S(=O)(=O)N2[C@@H](c3cccc4ccccc34)C(C(=O)O)=C[C@H]2C(C)(C)C)cc1`, for which the inhibition was 11.1% (inactive).

As to `CO[C@@H]1[C@@H](OC(N)=O)[C@@H](O)C(Oc2ccc3c(O)c(NC(=O)c4ccc(O)c(CC=C(C)C)c4)c(=O)oc3c2C)OC1(C)C` (stereo partly drawn), the inhibition was -16% (inactive).

On to `COc1ccc(C(=O)NCc2ccccc2C)cc1S(=O)(=O)NC1CCCC1`, for which the inhibition is 0.604% (inactive).

For `CCN(c1ccccc1)S(=O)(=O)c1ccc(C(=O)Nc2ccccc2OC)cc1`, the inhibition is 16.8% (inactive).

As to `Cc1c(C(=O)N2CCCc3ccccc32)oc2ccccc12`, the inhibition was -3.96% (inactive).

In the case of `O=C(Nc1ccccc1Cl)Nn1cnnc1`, the inhibition was -3.82% (inactive).

For the molecule `CCCCn1c(-c2cccc(C)c2)nc2cc3[nH]c(=O)c(C(C)C)nc3cc21`, the inhibition is 75.5% (active).

As to `Cc1ccc(SCc2c(C(=O)N/N=C/c3cccnc3)nnn2-c2nonc2N)cc1`, the inhibition was 1.7% (inactive).

For `O=C(Cn1cnc2c(OCc3ccccc3)ncnc21)NCCCn1ccnc1`, the inhibition is -10.9% (inactive).

Take `Cc1oc2c(F)c(F)c(F)c(F)c2c1S(=O)(=O)Nc1cccc(C(F)(F)F)c1`: the inhibition is 97.3% (active).

As for `CCOC(=O)N/N=C/c1cn(Cc2ccccc2Cl)c2ccccc12`, the inhibition was 7.15% (inactive).

`COc1ccc(N=Nc2ccc(O)c(P(=O)(c3ccccc3)c3ccccc3)c2)cc1`: the inhibition was 13.4% (inactive).

On to `COc1ccccc1N(CCOc1ccccc1)S(=O)(=O)c1ccccc1`, for which the inhibition is 7.81% (inactive).

With `O=[N+]([O-])c1cc(S(=O)(=O)Nc2cccc(Cl)c2)ccc1N=Nc1c(O)[nH]c2ccccc12`, the inhibition is 96.2% (active).

Regarding `CCN(C[C@H]1N[C@@](CC)(C(=O)OC)[C@H]2C(=O)N(Cc3ccccc3)C(=O)[C@@H]12)S(=O)(=O)c1ccc(C(F)(F)F)cc1`, the inhibition was 44.8% (inactive).

For the molecule `Oc1ccccc1N1CCN(C(=S)NCc2ccccc2)CC1`, the inhibition is 12% (inactive).

Take `COC(=O)C1CCN(C(=O)COC(=O)c2cc(S(=O)(=O)N3CCOCC3)ccc2C)CC1`: the inhibition is 4.55% (inactive).

Take `O=C(NCCc1ccco1)c1ccc(OCc2cn3ccccc3n2)cc1`: the inhibition is -8.4% (inactive).

Consider `Cc1ccc(C(=O)Nc2nc3ccc(Cl)cc3s2)o1`, for which the inhibition is 18.8% (inactive).

Turning to `CCn1nnc2cc(C(=O)Nc3ccc(C(=O)OC(C)C)cc3)ccc21`, the inhibition was -0.631% (inactive).

Turning to `CC(C)N(C(=O)c1ccc(-c2ccccc2F)cc1)C(C)C`, the inhibition was -3.5% (inactive).

As to `O=c1cc(N2CCCCC2)c(-c2ccccc2)nn1Cc1cccc(F)c1`, the inhibition is 76.4% (active).

Turning to `CC1CC(=NNC(=O)C2COc3ccccc3O2)CC(C)(C)C1` (stereo not drawn), the inhibition is -9.31% (inactive).

Consider `O=C(OCC(=O)N1CCc2ccccc21)c1ccc([N+](=O)[O-])cc1`, for which the inhibition was 8.88% (inactive).

For `CNC[C@@H]1Oc2c(NS(C)(=O)=O)cccc2C(=O)N([C@@H](C)CO)C[C@H]1C`, the inhibition was -11.8% (inactive).

With `COc1cc(C#Cc2ccc3cc(CCCO)oc(=O)c3c2)cc(OC)c1`, the inhibition is 11.5% (inactive).

Regarding `COc1ccc(/C=C/c2nnc(NC(=O)C(C)C)s2)cc1`, the inhibition is -1.02% (inactive).

As to `CCOC(=O)[C@@H]1[C@H]2COc3ccc(Br)cc3[C@H]2N2C(=O)N(c3ccc(C)cc3)C(=O)[C@@]12C`, the inhibition is -5.83% (inactive).
